# Assay results from PubChem BioAssay AID743446 (Broad Institute, 2014).
# Entries with a potency or affinity are not part of this list. Unmarked numbers belong to inactive results. No rule for the calls is given here.
# Assay: viability loss in HEK293 cells – cell-based, plate reader, cherry-picked samples, cytotoxicity control, dose response (AID 743446)
# Details: active compounds read low; at 26 µM unless noted
row,SMILES,max activity
1,C[C@H](CO)N1C[C@H](C)[C@H](CN(C)C(=O)Nc2ccc3c(c2)OCO3)OCCCC[C@H](C)Oc2ccc(NC(=O)C3CCCCC3)cc2C1=O,17.6%
2,CCc1nc(Sc2nnnn2-c2ccccc2)c2c3c(sc2n1)CCCC3,-13.3%
3,O=C(Nc1ccc2c(c1)OCCO2)c1ccc(Cl)cc1Cl,-20.3% [at 3 µM]
4,O=C(CN1C(=O)c2ccccc2S1(=O)=O)c1ccc2c(c1)OCCCO2,-22% [at 0.8 µM]
5,COc1ccc2nc(NC(=O)c3ccccc3F)sc2c1,34.9% [at 3 µM]
6,O=C(c1ccc(F)cc1)N1CC(=O)N2[C@@H](CO)[C@@H](c3ccc(C#CC4CCCC4)cc3)[C@@H]2C1,32.7% [at 6 µM]
7,CC(C)c1nnc(NC(=O)c2ccc3c(c2)OCO3)s1,30.9% [at 0.38 µM]
8,C[C@H]1CCCCO[C@@H](CN(C)C(=O)Nc2ccc3c(c2)OCO3)[C@@H](C)CN([C@@H](C)CO)C(=O)c2cc(NC(=O)NC3CCCCC3)ccc2O1,26.2% [at 23.5 µM]
